Sampled rows, rich in hits. Any-hit rate of the full collection: about 7.3%.
Tau fluor counter = counter-screen for tau fibril formation inhibitors | tau K18 P301L Alexa594 fluorescence, heparin fibrillization | Potency, µM (series often up to 57.7 µM), for inactives: at the highest dose activity change, negative = decrease | hit rate 0.93% among 280,000 | AID 1463; further: nearly all actives have a fitted effect of over 55% in size
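Human K18 P301L tau (15 uM unlabeled plus 0.24 uM Alexa 594-labeled, final) in 100 mM sodium acetate pH 7 was mixed with compound and 20 uM heparin and incubated 6 hr at 37 C.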
Tau ThT inhib = blocks human tau fibril formation measured by thioflavin T | recombinant tau K18 P301L (four-repeat tau fragment), heparin-induced fibrillization, ThT fluorescence | Potency, µM (series often up to 57.4 µM), inactives show top-dose activity, negative = inhibition, most hits filed as inhibitors | hit rate 2.1% among 270,000 | AID 1460; further: nearly all actives have a fitted effect of over 55% in size
Target sequence (P10636 561-689 P618L limits assumed): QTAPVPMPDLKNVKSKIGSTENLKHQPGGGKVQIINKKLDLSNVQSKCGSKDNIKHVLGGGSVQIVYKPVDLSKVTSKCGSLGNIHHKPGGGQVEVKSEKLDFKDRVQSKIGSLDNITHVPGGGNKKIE
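Aggregation was driven by heparin (20 uM final) acting on recombinant tau […] bearing P301L in 100 mM sodium acetate pH 7; fibrils were detected with Thioflavin T.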
RORg inh = ROR gamma (mouse) transcription inhibition; Potency, µM (doses to about 53.6 µM), for the others: top-dose activity change, negative = inhibition, hits mostly inhibitors; hit rate 5.4% among 310,000; AID 2551; Drosophila S2 Gal4-RORgamma UAS-luciferase reporter, 20 h; P51450; further: nearly all actives have a fitted effect of over 60% in size
Target sequence (P51450 whole entry, looked up, the tested form may be a part): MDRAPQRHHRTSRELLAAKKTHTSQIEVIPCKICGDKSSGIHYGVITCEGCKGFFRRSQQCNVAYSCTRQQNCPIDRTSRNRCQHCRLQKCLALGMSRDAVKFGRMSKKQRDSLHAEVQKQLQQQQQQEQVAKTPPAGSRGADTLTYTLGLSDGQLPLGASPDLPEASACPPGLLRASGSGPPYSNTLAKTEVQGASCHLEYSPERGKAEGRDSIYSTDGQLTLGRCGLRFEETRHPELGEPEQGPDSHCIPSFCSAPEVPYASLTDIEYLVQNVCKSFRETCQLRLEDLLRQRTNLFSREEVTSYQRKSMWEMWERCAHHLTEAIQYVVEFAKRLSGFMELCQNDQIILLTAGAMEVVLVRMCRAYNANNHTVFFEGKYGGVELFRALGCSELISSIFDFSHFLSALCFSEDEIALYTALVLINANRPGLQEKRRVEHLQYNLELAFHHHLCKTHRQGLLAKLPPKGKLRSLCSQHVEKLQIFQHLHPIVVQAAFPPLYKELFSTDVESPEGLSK
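Luminescence from a UAS-regulated Photinus luciferase reporter in stably transfected Drosophila Schneider cells is measured; decreased signal marks ROR gamma inhibition. Fusion expression is induced by 700 uM copper sulfate for 20 hr.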
VP16 counter = Gal4-VP16 reporter inhibition counter-screen; Potency, µM (doses to about 53.6 µM), inactives show at the top dose activity, negative = inhibition, hits mostly inhibitors; Drosophila S2 Gal4-VP16 UAS-luciferase, luminescence, 20 h; hit rate 3.5% among 310,000;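 further: Gal4-VP16 expression switched on by copper sulfate through the metallothionein promoter; nearly all actives have a fitted effect of over 50% in size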
Tau fibril FP = tau fibrillization inhibition (FP); P10636; K18 P301L tau heparin fibrillization, Alexa594 FP, 6 h; Potency, µM (top dose mostly 57.7 µM), without a hit: at the highest dose activity, negative = inhibition, usual class: inhibitors; hit rate 0.39% among 280,000; further: nearly all actives have a fitted effect of over 55% in size
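FP of Alexa 594-tau after heparin (20 uM) induction. Substrate: human K18 P301L, 15 uM unlabeled, 0.24 uM labeled. Buffer 100 mM sodium acetate pH 7. 6 hr, 37 C.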
* marks the source's active call; other numbers are inactive results; ? = inconclusive; . = no result given; [ ] = another dose, or the depositor's remark. The call rests on the fitted dose curve; in most records, active means well fitted curve in the direction sought with a large enough effect; inconclusive means small, poorly fitted or top-dose-only effect, or another doubt; inactive means no such curve, though single readings can be large; an effect the other way counts as inactive or inconclusive. On the % scale 0 is the no-effect control and ±100 the full control effect; potency means the concentration at half of the fitted maximal effect.

SMILES | Tau fluor counter | Tau ThT inhib | RORg inh | VP16 counter | Tau fibril FP
O=C(Nc1cccc2ccccc12)c1ccc([N+](=O)[O-])o1 | . | . | ? | 12.6µM* | .
CC1=CC(C)(C)Nc2ccc(OC(=O)CN3C(=O)c4cccc5cccc(c45)C3=O)cc21 | ? | 12.6µM* | -37.7% | -20.4% | ?
COc1cccc(C(=O)NCC(=O)OCC(=O)C(C)(C)C)c1 | 6.0% | -1.3% | 2.51µM* | -3.5% | 4.6%
Cc1cc(C)c2c(-n3cccc3)c(C(=O)NCc3cccc(F)c3)sc2n1 | 9.9% | 6.8% | . | . | -6.4%
O=C1[C@@H]2[C@H]3C(=CC[C@@H]2C(=O)N1Cc1ccccc1)C1(OCCCO1)[C@H]1O[C@@H]1[C@H]3O | -14.0%[11.6 µM] | -11.4%[11.5 µM] | 3.0%[10 µM] | -9.4%[10 µM] | -7.7%[11.6 µM]
CN=C1N[C@H](c2ccccc2)N(c2ccccc2)S1 | -15.8% | 20µM* | 10µM* | 28.2µM* | 31.6µM*
CC(O)CNc1nc2ccccc2n1-c1ncnc2sc3c(c12)CCC3 (centres undefined) | -18.0% | -15.0% | ? | 14.1µM* | -7.3%
COC(=O)[C@H](COC(C)(C)C)NC(=O)O[C@@H]1C(=O)c2cc(Br)ccc2O[C@H]1c1cccc(OC)c1 | -11.2% | -10.0% | 5.6% | 3.7% | -3.0%
C/C(CC(=O)Nc1cc(C)ccn1)=N\NC(=O)c1cccc(C)c1 | 1.2% | ? | 11.2µM* | -28.8% | -1.0%
Cc1ccc2nc(N(CCCN(C)C)C(=O)c3ccc(S(=O)(=O)N4CCOCC4)cc3)sc2c1 | . | . | 1.6% | -9.7% | .
O=S(=O)(Nc1ccc2ccccc2n1)c1ccccc1 | . | . | 19.2% | -2.0% | .
CC1=NN(C(N)=S)C(=O)C1N=Nc1ccccc1 (centres undefined) | -4.5% | ? | 0.199µM* | 0.891µM* | -1.0%
CC(C)N1CC(C(=O)Nc2ccc(C#N)cc2)CC1=O (centres undefined) | . | . | -6.0% | -2.7% | .
CCOc1ccc(C(=O)N/N=C/c2cccc3cccnc23)cc1 | -0.1% | -1.3% | 0.708µM* | 2µM* | -4.1%
COC(=O)CCC(C)C1CCC2C3C(O)C[C@@H]4CC(O)CC[C@@]4(C)C3CC(O)[C@]12C (some centres undefined) | -3.3% | -16.4% | 10.8% | -2.4% | 3.3%
CCCOc1ccc(C(=O)Nc2ccc(NC(=O)c3cccs3)cc2)cc1 | . | . | 5.8% | -7.1% | .
COc1ccccc1-c1ccc(/C=C2/C=C(CC(C)C)OC2=O)o1 | -26.8% | 8.91µM* | -1.1% | 1.0% | 2.8%
CC(=O)Nc1ccc(NC(=O)CSc2nnc(NC(=O)c3cccc(F)c3)s2)cc1 | . | . | 12.6µM* | ? | .
N[C@@H](CSSC[C@H](N)C(=O)O)C(=O)O | . | . | 2.5% | 4.0% | .
CC1=C(C(=O)Nc2ccccc2C(F)(F)F)C(c2ccc(C)s2)NC(=S)N1 (centres undefined) | -3.0% | -5.9% | ? | -9.3% | 6.0%
CCCCN(Cc1ccco1)C(=O)Cn1ncc2c(=O)oc3ccc(C)cc3c21 | -18.7% | -12.4% | 1.41µM* | -2.8% | -5.4%
CCN1C(=O)S/C(=C/c2cn(C)c3ccccc23)C1=O | 8.3% | 10.4% | 1.4% | -9.9% | -3.3%
O=C(Nc1ccc(N2CCCC2)c(Cl)c1)c1ccc([N+](=O)[O-])o1 | 14.1µM*[quencher] | 8.91µM* | ? | -8.6%[10 µM] | -2.9%
CCN1CCN(c2cc(C)c3cc(NC(=O)c4cccc(Cl)c4)ccc3n2)CC1 | 14.1µM*[quencher] | ? | . | . | 6.9%
COc1cccc(CNC(=O)c2ccc3c(c2)nc2n3CCCCC2)c1OC | 1.8% | -1.8% | . | . | -4.1%
SMILES | Tau fluor counter | Tau ThT inhib | RORg inh | VP16 counter | Tau fibril FP
C/C(=N\NC(=O)c1cccc([N+](=O)[O-])c1)c1cccs1 | 0.5% | . | 3.98µM* | 6.31µM* | 3.9%
CCCOc1ccc(/C=N/NC(=S)Nc2ccccc2[N+](=O)[O-])c(O)c1 | 12.0% | 9.0% | -0.3% | -11.7% | 10.9%
O=C1N=C(c2ccccc2)S/C1=C\c1cccs1 | ? | 7.94µM* | ? | 16.1% | ?
COCCCn1c(N)c(-c2nc3ccccc3n2C)c2nc3ccccc3nc21 | 15.8µM*[quencher] | 17.8µM* | 3.98µM* | 7.08µM* | ?
COc1ccccc1-c1cn[nH]c1-c1ccc(OCc2ccccc2F)cc1O | 10µM*[quencher] | -17.6% | 8.91µM* | ? | ?
COc1cc(NC(=S)Nc2ccc3c(c2)OCCO3)cc(OC)c1OC | 1.7% | . | -22.4% | 23.6% | 9.9%
CCC/C=N/Nc1nc2ccccc2s1 | ? | ? | 11.2µM* | ? | 2.9%
CC1=C(C(=O)NCc2ccccc2C)C2(CCCCCC2)OC1=O | 2.7% | 12.3% | . | . | 5.2%
Cc1ccc2c(c1)c1c(n2C)-c2[nH]ncc2CC1 | 17.8µM*[quencher] | ? | 10.2% | 2.5% | 5.2%
O=C(Nc1ccc(O)cc1)C1CC=CCC1 (centres undefined) | 28.2µM*[quencher] | 25.1µM* | -21.2% | -4.3% | ?
C/C(=N\NC(=O)c1nnn(-c2nonc2N)c1CN1CCc2ccccc21)c1ccccc1O | . | . | 2.24µM* | 4.47µM* | .
CN1CCc2c(sc(/N=C/c3c[nH]c4ccccc34)c2C(N)=O)C1 | ? | 10µM* | 49.2% | -13.2% | ?
CCn1c(COc2ccccc2C)nnc1SCC(=O)N1CCN(c2ccccc2)CC1 | -17.3% | -19.5% | 41.1% | -13.3% | -16.7%
Cc1ccc(CCNC(=O)c2cn(C)c3ccc(S(=O)(=O)N4CCCCC4)cc3c2=O)cc1 | -12.7% | 5.4% | . | . | -12.7%
Cc1ccc(C(=O)N2CCN(c3ccc(NC(=S)NC(=O)Cc4ccccc4)cc3)CC2)cc1 | -27.9% | -18.3% | 5.62µM* | 8.91µM* | 2.4%
O=C(/C=C/c1ccc(Cl)cc1)NC(=S)Nc1ccc(CN2CCOCC2)cc1 | -1.3% | 7.6% | 3.98µM* | 6.31µM* | -9.2%
COc1cc(Cl)c(C)cc1NC(=O)NC1COc2ccccc2C1 (centres undefined) | -14.2% | -0.5% | . | . | ?
O=C(Nc1cccc(Cl)c1)Nc1cc(S(=O)(=O)N2CCCCC2)ccc1Cl | ? | 15.0% | ? | ? | 11.2µM*
O=C(CNC(=O)c1cccc(Br)c1)N/N=C/c1cccs1 | . | . | ? | -4.0% | .
Cc1cc(C)nc(Nc2nc(C)c3cc4c(cc3n2)OCO4)n1 | 0.6% | 4.1% | 7.08µM* | 7.08µM* | 1.1%
CC(C)N(C(=S)NCc1ccccc1)C(C)C | -7.2% | -4.9% | 7.08µM* | 11.2µM* | 0.3%
CCOc1ccc(NC(=S)NCc2cccnc2)cc1 | -12.2% | -12.5% | -14.2% | 14.2% | 9.8%
O=C(c1ccc2c(c1)N(Cc1ccc(Cl)cc1)C(=O)c1ccccc1S2(=O)=O)N1CCc2ccccc21 | -16.6% | -9.1% | . | . | -8.3%
NNC(=O)c1cc2cc(OC(F)(F)F)ccc2[nH]1 | -1.2% | -0.1% | -43.1% | 1.8% | -2.2%

High-throughput results as filed in PubChem.
